molecular target: AMP-activated protein kinase, AMPK (Homo sapiens) (UniProt P54646+O43741+P54619+Q9UGJ0+Q9Y478+Q13131+Q9UGI9); experiment: AMP-dependent Kinase enzyme assay. An in vitro enzyme assay that detects ADP turnover that is directly proportional to AMPK activity. This uses naive AMPK that is activated during the assay with MK-8722; type: functional; design: scale not given: direction of the effect not stated beside the values; settings: 30 µM

Row | SMILES | Percent Effect
1 | Cc1cc(NC(C)c2nnn[nH]2)n2nc(C)c(C)c2n1 (stereo not given) | 20.6%
2 | CCC(C)(CC(=O)OC)NCc1c(C)noc1C (stereo not given) | 4.75%
3 | CC(C)(C)C(=O)NCCc1cc(N2CCOCC2)nc(NC2CC2)n1 | 17.4%
4 | CN(Cc1cccs1)Cc1nnsc1Cl | 12.6%
5 | O=C1CCC(=O)N1CCn1nnc(-c2ccc(Br)cc2)n1 | -9.11%
6 | COCC1CCCN(c2cncc(OCc3ccccc3)n2)C1 (stereo not given) | 1.9%
7 | CC1(c2ncc(CN3CCOCC3)cn2)CCCCO1 (stereo not given) | 9.84%
8 | CC(C)c1cc(C(=O)N[C@@H]2CC[C@@H](Oc3ccccc3)[C@@H]2O)on1 | 16.6%
9 | CSC1(CNC(=O)N(C)Cc2sccc2C)CCOCC1 | -7.94%
10 | NCc1ccnc(Oc2ccccc2)c1 | -5.26%
11 | CC(c1nccs1)N(C)S(=O)(=O)NCc1ccccc1 (stereo not given) | -1.57%
12 | COc1ccc2c(c1)CCCN2C(=O)NC1CCCCNC1=O (stereo not given) | 2.81%
13 | Cc1ccccc1CNC(=O)CNc1ccc(OC2CCOC2)cc1 (stereo not given) | 10.2%
14 | COc1cccc(CN2C[C@H]3CC[C@H]2C3)c1OCCN1CCOCC1 | -4.89%
15 | CN(Cc1cscn1)Cc1cc2c(cc1Br)OCO2 | -7.36%
16 | COc1nc(C)ccc1CNC(=O)NC(c1ncc(C)s1)C1CC1 (stereo not given) | -2.14%
17 | CS(=O)(=O)NC(=O)c1ccn(-c2ccc(Cl)c(Cl)c2)n1 | 4.97%
18 | O=C(Cc1ccsc1)N1CCC[C@@H]1Cn1c(=O)oc2ccccc21 | 28.3%
19 | Cn1cc(CN2CCOC(c3cccc(-c4cncnc4)n3)C2)cn1 (stereo not given) | 11.3%
20 | COc1ccc(OC2CCN(C(=O)c3ccc(C(C)=O)s3)CC2)cc1 | -2.68%

Row | SMILES | Percent Effect
21 | Cc1cc(Oc2ccc(NC(=O)C3CC3)cc2)cc(C2CCNCC2)n1 | -9.8%
22 | Cc1cc(C)n(CCN(C)c2ccc(-c3nc(C4CC4)no3)cn2)n1 | 5.62%
23 | Cn1nc(C(=O)NCCc2ccc(OC3CCCC3)cc2)ccc1=O | -4.35%
24 | O=C1C(N2CCOCC2)CCCN1Cc1cccc(C(F)(F)F)c1 (stereo not given) | 5.78%
25 | Cc1c(Br)cccc1CSc1nnc(CO)n1C | 4.59%
26 | Cc1cc(C(=O)N2CCCC(c3ccc(C(=O)O)cc3)C2)c(C)o1 (stereo not given) | 4.65%
27 | Cc1nc(COC(=O)c2cccc3c2OCCO3)no1 | -12.1%
28 | CC(Cc1cccc(F)c1)C(=O)NS(=O)(=O)c1ccc(F)cc1 (stereo not given) | 0.261%
29 | N#Cc1cccnc1NCc1cccnc1N1CCCCC1 | 7.89%
30 | Cc1onc(-c2ccncc2)c1C(=O)NC1CCCOC1 (stereo not given) | -0.537%
31 | O=C(CCC1CCCC1)N1C[C@H]2CC[C@@H]1CN(Cc1ccncc1)C2 | 6.08%
32 | Cc1n[nH]c(C)c1NC(=O)NCc1cc[nH]n1 | -7.26%
33 | O=C(CCCN1CCCCC1)NC(C(=O)O)c1cccc(F)c1 (stereo not given) | 14.7%
34 | Cc1cc(C(=O)N2CC[C@@]3(O)CCN(S(C)(=O)=O)C[C@H]3C2)c(C)n1C | 3.49%
35 | Cc1noc(C(C)N2CCN(Cc3noc(C4CC4)n3)CC2)n1 (stereo not given) | 3.22%
36 | CC1(C)OC(=O)N(CCCOc2ccc(F)cc2)C1=O | -0.642%
37 | CCC(CN1CCCC1)n1cncc1-c1cnn(-c2ccccc2)c1 (stereo not given) | 20%
38 | CCOCCNC(=O)CCC1CCCO1 (stereo not given) | 2.99%
39 | CCc1nc(CCNS(=O)(=O)c2cccc(C(=O)N(C)CC)c2)cs1 | 1%
40 | O=C(CN1CCC(c2nnc(C(F)(F)F)o2)CC1)Nc1cccnc1 | -5.12%

From ChEMBL document CHEMBL3988442, “University of Dundee, Small-Polar-MMV Screening Library” (2021)
